From the supplement of paper PMC7335073
In all, about 4,100 sequences were measured (“relative CpG methylation activity (normalised to average over all NNNCGNNN flanks)”: median about 0.87, highest 2% from about 2.4 on). This excerpt belongs to a sample that is enriched for the highest values.

Target: DNMT3A catalytic domain (mouse) (UniProt O88508)
Assay: relative CpG methylation activity (normalised to average over all NNNCGNNN flanks) (relative (1 = mean)); higher = more methylation of the central CpG
Conditions: system: in vitro, murine catalytic domain; CpG state: hemimethylated substrate pool; residues: 608-908
Protocol: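 Deep enzymology: a pool of dsDNA substrates with a central CpG flanked by 10 random nucleotides on each side was methylated by the murine DNMT3A or DNMT3B catalytic domain (0.8 mM SAM, 37 °C, 60 min). Methylation was then read out by hairpin ligation, bisulfite conversion and NGS. Values are the average methylation of each NNNCGNNN context (±3 flanks; the outer flanks are random and averaged over), normalised to the overall mean, so 1 = average activity.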

Sequence | relative CpG methylation activity
GTCCGCTC | 2.37
TGGCGGCC | 1
TAGCGCTG | 0.34
ATGCGGCC | 1.64
TTACGGCC | 2.24
TTACGTAG | 1.34
ACACGGTC | 1.41
AGACGGTC | 1.15
CTCCGTCA | 1.79
TAACGCCT | 1.2
TTCCGCTT | 2.48
GTACGCTA | 1.98
GTACGCGC | 2.11
TTACGAGC | 2.12
GTTCGCAT | 1.26
TTACGCGT | 1.81
ACACGTCC | 2.46
AGGCGTTA | 0.256
ATGCGCCC | 2.44
GTACGCCG | 1.9
TTACGTCA | 2.5
ACCCGACG | 1.17
GCTCGCCT | 2.09
CCTCGGAG | 0.294
GATCGTTT | 0.404
ACACGCCT | 2.44

Sequence | relative CpG methylation activity
GGCCGCAA | 0.657
ATACGCCA | 2.6
CAGCGCTC | 1.08
ACCCGGTC | 1.19
GAACGAGC | 1.12
TTGCGTCT | 1.67
GTCCGCCA | 1.87
AACCGAGG | 0.346
GTGCGCTT | 2.47
CACCGCCA | 1.32
CTACGCAC | 2.15
CGACGATT | 0.644
ATACGTAA | 2.01
GTACGCAA | 1.89
TGTCGGAA | 0.614
GTACGCTC | 2.72
ATACGTCT | 2.22
GGACGCCC | 1.88
ACCCGCCC | 2.24
CTACGAGA | 1.72
AGACGTAT | 0.427
GTGCGCCC | 2.22
GATCGCCG | 0.545
CGACGCCT | 1.29
TTCCGCGC | 2.03
GGCCGCCT | 1.37

Sequence | relative CpG methylation activity
CCCCGCGC | 1.17
ACGCGAGT | 0.94
ATCCGCTA | 1.78
CTACGGTC | 1.92
TTACGCGG | 0.654
TTCCGCCC | 2.77
AAACGTAA | 0.891
GAGCGTAG | 0.34
GCTCGGCC | 1.3
AGACGAGA | 0.731
CGCCGACA | 0.962
AGCCGCAG | 0.256
GTGCGACC | 1.61
ATACGTCC | 2.56
CATCGACC | 0.793
TTCCGTCG | 2.09
TATCGATG | 0.224
GCGCGAGA | 0.455
AGCCGATT | 0.672
AGACGCTC | 1.49
GTACGCCA | 2.14
GCGCGGGG | 0.217
CTACGATC | 2.4
GGTCGTAT | 0.455
CTACGAGC | 2.44
GGACGAGA | 0.605

Sequence | relative CpG methylation activity
ATACGCTA | 2.15
CTCCGTCT | 1.84
TTTCGCTC | 2.02
GTACGACC | 2.03
GATCGCCA | 0.923
ACGCGCGG | 0.42
ACACGCTC | 2.4
TAGCGGGT | 0.231
CTCCGCCT | 2.45
ATACGCCG | 2.33
CTCCGCCC | 2.44
GTACGCCT | 2.41
CTCCGAAG | 1.01
CTCCGCTT | 2.3
CTACGTCG | 2.46
GGTCGAAA | 0.512
TCACGTCC | 1.98
CCTCGCCA | 1.67
TTCCGACG | 1.77
TAACGCCC | 1.61
TTACGTCC | 2.56
GAGCGCTG | 0.969
GTCCGCTG | 1.42
ACTCGGAT | 0.799
CGCCGATA | 0.761
TTGCGATA | 1.13

Sequence | relative CpG methylation activity
CCGCGGAA | 0.965
GTGCGCCT | 2.43
GTACGTAC | 1.62
ACACGCCG | 1.92
CATCGGGA | 0.259
TTCCGTCC | 2.26
ACTCGATG | 0.513
TTACGCTT | 2.62
AACCGTCG | 1.34
AGACGCCC | 1.43
CGTCGTAG | 0.312
ATACGAGC | 2.39
TTACGCAA | 2.55
ATCCGCCC | 2.96
GTACGCTT | 2.66
GGTCGCTG | 0.804
CTCCGTCG | 1.92
TTCCGTCT | 2.58
ATACGCGA | 1.33
ATACGCTG | 2.12
TTCCGCGT | 1.64
GTCCGCCG | 2.46
TTCCGCCA | 2.2
CCCCGCCT | 2.14
GCACGCCC | 2.31
ATCCGTCT | 2.05

Sequence | relative CpG methylation activity
GCACGCCT | 2.25
CTACGCCG | 2.5
ACACGCAC | 1.72
TACCGTTT | 0.414
CGGCGGAT | 0.495
TTCCGCTA | 2.3
AGCCGCCA | 1.02
CTACGTCT | 2.45
CGCCGGCC | 0.909
CCTCGCCC | 2.6
CGACGCGT | 0.316
GTCCGCCT | 2.6
CTACGTCA | 2.51
TTGCGTAT | 1.47
TCTCGAGG | 0.357
ATACGCCC | 2.85
CCACGTCA | 1.71
TCACGTCA | 2.03
ATCCGCTG | 1.62
ATCCGCCG | 2.1
TCACGCTC | 2.5
TGCCGCGA | 0.629
CTACGCTG | 1.75
CGGCGTAA | 0.615
ACACGCCC | 2.4
TCCCGCAT | 0.92

Sequence | relative CpG methylation activity
CTACGTCC | 2.8
TACCGACC | 0.79
GAACGTCG | 1.25
GTCCGATC | 2.18
TTCCGCCT | 2.6
ACGCGCCG | 1.59
TCTCGACG | 0.648
GAGCGCCT | 1.95
CCCCGATA | 1.02
CCTCGCCG | 1.68
GGCCGAGG | 0.41
TATCGTTG | 0.26
CCACGTCT | 1.61
TCTCGCTG | 1.57
CTGCGCAG | 0.583
CCACGCCA | 1.91
TTGCGACT | 1.31
CTACGCTC | 2.66
AAACGCTC | 1.44
TTACGTCT | 2.14
